CHO-K1 Ca ag: counter-screen for M1 agonists: effect in parental CHO-K1 cells | Fluo-8 calcium fluorescence; scaled to maximal ATP response, vehicle zero | activation, % at 3 µM | 360,000 tested, 0.48% active | AID 602248; in the data active = activation above about 15%;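 also: untransfected CHO-K1 host cells lacking M1 receptor as counterscreen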
M1 ag: human M1 muscarinic receptor agonism. activation, % at 3 µM. CHO-K1 hM1, Fluo-8 calcium fluorescence, agonist mode; 0% DMSO, 100% acetylcholine EC100. 360,000 tested, 0.33% active. AID 588814;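 active = activation above the run's mean compound activation plus 3 SD, cut at about 16% in these data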;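 also: peak over basal fluorescence ratio within a 140 s kinetic read after compound addition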
Target sequence (P11229 whole entry, looked up): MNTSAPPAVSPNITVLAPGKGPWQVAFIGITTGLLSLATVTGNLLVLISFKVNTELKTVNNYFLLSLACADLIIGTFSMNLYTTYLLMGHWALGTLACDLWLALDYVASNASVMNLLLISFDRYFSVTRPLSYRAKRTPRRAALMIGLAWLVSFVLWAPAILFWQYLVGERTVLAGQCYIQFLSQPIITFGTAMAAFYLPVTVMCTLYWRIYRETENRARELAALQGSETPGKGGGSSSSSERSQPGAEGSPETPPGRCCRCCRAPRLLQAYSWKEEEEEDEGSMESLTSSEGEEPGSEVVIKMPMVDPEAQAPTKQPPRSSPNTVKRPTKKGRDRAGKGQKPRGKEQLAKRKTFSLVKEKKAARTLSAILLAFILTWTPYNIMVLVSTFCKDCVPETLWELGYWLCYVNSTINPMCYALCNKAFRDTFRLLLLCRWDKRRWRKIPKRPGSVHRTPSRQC
CHRM1 antagonist: antagonists of human M1 muscarinic receptor; CHO-K1 hM1, Fluo-8 calcium fluorescence, ACh EC80 antagonist; inhibition, % at 3 µM; 360,000 tested, 1.3% active;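 active = percent inhibition above its own plate's cutoff, namely the mean of that plate's compound wells plus 3 SD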;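 also: peak over basal fluorescence ratio during 140 s after agonist addition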
M1 PAM: positive allosteric modulators of human M1 muscarinic receptor | P11229 | CHO-K1 hM1, Fluo-8 calcium fluorescence, ACh EC20; 0% = ACh EC20, 100% = maximal ACh | activation, % at 3 µM | 360,000 tested, 0.088% active | AID 588819; in the data active = activation above about 19%, passing the limit was not always enough
M1 PAM parental: counter-screen for M1 PAMs: effect in parental CHO-K1 cells; activation, % at 3 µM; 360,000 tested, 0.02% active; AID 602247; ATP EC20, Fluo-8 calcium fluorescence; 0% at ATP EC20, 100% at ATP max;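 active = activation above the run cutoff, the mean activation of all test compounds plus 3 SD, cut at about 40% in these data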;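 also: peak over basal fluorescence ratio in a 140 s read after ATP addition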
CHO-K1 Ca antag: counter-screen for M1 antagonists: effect in parental CHO-K1 cells; ATP-induced calcium, Fluo-8 fluorescence; inhibition, % at 3 µM; 360,000 tested, 0.6% active; AID 602250;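 active = inhibition above a per-plate cutoff, the plate's mean sample inhibition plus 3 SD, cut at about 24% in these data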
A number is an active result; n = inactive. Sampled rows, rich in hits. Any-hit rate of the full collection: about 2.3%.

SMILES	CHO-K1 Ca ag	M1 ag	CHRM1 antagonist	M1 PAM	M1 PAM parental	CHO-K1 Ca antag
Cn1cc(CNC(=O)C2CCC(=O)N(Cc3ccccc3F)C2)cn1 (configuration not stated)	n	n	n	25.6	n	n
COc1ccc(NC(=O)CC(NCc2ccccn2)C(=O)O)cc1 (configuration not stated)	18	n	n	n	n	n
Cn1ccc2c(N3c4ccccc4CCc4ccccc43)cc3c(c21)C1CCC3C1 (configuration not stated)	n	n	37.3	n	n	n
CCC(C)N(CCNC(=O)CC1Oc2ccccc2NC1=O)C1CCCCC1 (configuration not stated)	n	n	90	n	n	n
COc1ccc(-n2nnnc2C(c2ccccc2)N2CCN(C/C=C/c3ccccc3)CC2)cc1 (configuration not stated)	n	n	68	n	n	n
CCOc1ccc(CN2CCN(c3ncnc4scc(-c5ccccc5)c34)CC2)cc1	n	22	n	n	n	n
O=C1[C@@H](Oc2ccccc2)[C@@H](c2cnc3ccccc3c2)N1c1ccccc1	n	n	29.9	n	n	n
CC(O)c1nc2ccccc2n1C/C=C/c1ccccc1 (configuration not stated)	n	n	n	n	n	n
O=C(CCN1C(=O)/C(=C/C=C/c2ccccc2)SC1=S)Nc1nccs1	n	n	n	n	n	25.8
CCCC(=O)N1CCC(Cc2ccccc2)CC1	n	n	n	n	n	n
CCn1cc(S(=O)(=O)CC(=O)Nc2cccc(C)c2)c2ccccc21	n	n	n	n	n	n
c1ccc(C2[C@H]3CN(CC4CCCCC4)[C@H](c4ccccc4)C34CC2(c2ccccc2)C4)cc1 (some centres not stated)	n	n	n	n	n	n
O=C(CSc1n[nH]c(-c2ccccc2)n1)N1CCOCC1	n	n	n	n	n	n
COc1cc(CN2CCC(C(=O)N3CCN(c4ccccc4F)CC3)CC2)cc(OC)c1O	n	n	n	n	n	33.4
Cc1ccc(S(=O)(=O)Nc2ccc3cn[nH]c3c2)c(C)c1	n	n	n	n	n	n
CCN(CC)CC#CCC(C)(c1ccccc1)c1ccccc1	n	n	72.3	n	n	n
O=C(Nc1ccccc1F)C1CCCN1S(=O)(=O)c1cccc2nsnc12 (configuration not stated)	n	n	n	n	n	58.2
Cc1ccc(OCCNC(=O)Cc2ccc(F)cc2)cc1	n	n	n	n	n	n
Cc1cc(NCc2ccccc2)n2ncc(-c3ccccc3)c2n1	n	n	39.2	n	n	n
CN(c1cccc(F)c1)c1cc2c(c3c1ccn3C)C1CCC2O1 (configuration not stated)	n	n	n	n	n	n
CC(C)C[C@H](NC(=O)[C@@H]1Cc2ccccc2CN1)C(=O)Nc1ccc(C(C)C)cc1	n	n	n	n	n	n
Cc1ccc2c(c1)nnn2C1CCN(S(=O)(=O)c2ccc(C(=O)O)cc2)CC1	n	n	n	n	n	n
C=C1SC(Nc2c(C)cc(C)cc2C)=NC12CCCCC2	n	n	68	n	n	n
COc1cc(/C=C/C(=O)OCC(=O)Nc2ccc([N+](=O)[O-])cc2)ccc1O	19	25	n	n	n	n
O=C(c1ccc2c(c1)OCCO2)N1CCN(Cc2ccccc2)CC1	n	n	n	n	n	n
SMILES	CHO-K1 Ca ag	M1 ag	CHRM1 antagonist	M1 PAM	M1 PAM parental	CHO-K1 Ca antag
COc1ccc(C(CC(=O)Nc2nccs2)n2cccc2)cc1 (configuration not stated)	n	n	n	n	n	n
O=C(Nc1ccc(Cl)cc1)Nc1ccc2c(c1)OCO2	n	n	36	n	n	n
Cc1ccc(N2CC(C(=O)Nc3cccc(S(=O)(=O)N4CCOCC4)c3)CC2=O)cc1 (configuration not stated)	n	n	n	n	n	n
CC(C)CCOc1ccc(C(=O)NCC(c2ccco2)N(C)C)cc1 (configuration not stated)	n	n	28	n	n	n
COc1ccc(CN2C(=O)CS/C2=N/N=C/c2cccs2)cc1	n	n	n	n	n	25
Cc1ccc(SCC(=O)Nc2ccccc2C(=O)O)cc1	n	n	n	n	n	n
Cn1c(/C(C#N)=C/c2cccc(O)c2)nc2ccccc21	n	n	n	n	n	n
O=C(N/N=C/c1ccco1)c1cc([N+](=O)[O-])cc([N+](=O)[O-])c1	n	n	n	n	n	n
Nc1ccc(-c2c3ccc(=O)cc-3oc3cc(O)ccc23)c(C(=O)O)c1	108	117	n	n	n	29
CCN(CC)CCCNC(=O)/C(=C\c1cccn1C)NC(=O)c1cccs1	n	n	n	n	n	n
CCc1cc2c(COC(=O)c3cccc(S(C)(=O)=O)c3)cc(=O)oc2cc1O	n	n	n	n	n	n
O=C(Nc1cccc(-c2nc3ncccc3o2)c1)c1cc2ccccc2o1	n	n	n	n	n	26
CC1=C(C)CS(=O)N(S(=O)(=O)c2ccccc2)C1 (configuration not stated)	n	n	n	n	n	n
COc1cccc(NC(=O)CN2CCc3ccccc3C2)c1	n	n	n	n	n	n
COc1ccccc1CNC(=O)c1ccccc1OCc1ccc(F)cc1	42.1	n	n	n	44.0	n
Nc1cc(=O)[nH]c(SCC(=O)NCCC2=CCCCC2)n1	n	n	n	n	n	n
COc1ccc(CCNc2oc(Cc3cccc4ccccc34)nc2C#N)cc1OC	n	n	n	n	n	n
Oc1ccccc1-c1n[nH]c(-c2ccccc2O)n1	17.3	n	n	n	n	n
CC1=NNC(=O)/C1=C\c1cn(-c2ccccc2)nc1-c1cccs1	n	n	34	n	n	31
CCN(CC(=O)Nc1ccc(OC)cc1)C(=O)c1ccc(NS(=O)(=O)c2ccc(C(C)=O)cc2)cc1	n	n	n	n	n	n
Cn1c(SCC(=O)Nc2ccc3nc(SCC(=O)N4CCCC4)sc3c2)nnc1-c1ccc(N)cc1	n	n	n	n	n	31.5
O=C(CNCc1ccc(Cl)cc1)Nc1ccc2c(c1)OCCO2	22	n	n	n	n	n
O=C1C(Cl)=C(N2CCCCCC2)C(=O)N1c1ccc(Br)cc1	n	n	n	n	n	n
CN(C)c1cc[n+](CC(=O)c2ccc(-c3ccccc3)cc2)cc1	n	n	42	n	n	n

Screening results (PubChem BioAssay)
